The results in this text go back to PMC7819943, “Rice protein-binding microarrays: a tool to detect cis-acting elements near promoter regions in rice”.

Over roughly 35,000 sequences, “fluorescence intensity (a.u.)” has its median near 10,000; the highest 2% begin near 52,000. What follows is part of a selection rich in the highest values, with near analogues and random picks from the rest.

This assay addresses T1, OsWOX13 (Oryza sativa, UniProt Q5QMM3 1-267).
T1 sequence: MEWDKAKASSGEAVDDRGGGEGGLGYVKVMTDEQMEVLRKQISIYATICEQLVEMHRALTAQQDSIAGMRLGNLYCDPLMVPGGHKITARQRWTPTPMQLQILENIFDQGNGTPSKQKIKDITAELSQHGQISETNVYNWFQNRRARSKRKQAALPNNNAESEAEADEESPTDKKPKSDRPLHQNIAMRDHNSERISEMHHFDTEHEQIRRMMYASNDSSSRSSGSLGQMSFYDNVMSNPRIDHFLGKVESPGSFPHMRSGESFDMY
In words: protein-binding microarray (RPBM); PBS, 2% BSA, 51.3 ng/ul salmon testes DNA, 50 uM zinc acetate, 200 nM TF, 25 C, 1 h; high values mean tight binding. The following applies: protein: recombinant; tags: N-terminal polyhistidine and DsRed monomer fusion (pET32a); label: CyDye5-dUTP incorporated in the synthesized complementary strand; 3' TTTTT single-stranded linker to array surface; dsDNA, one strand shown. An outline of the steps: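 Transcription factors were made in E. coli BL21-CodonPlus as N-terminal fusions to a polyhistidine tag and DsRed, then purified on Ni–NTA. After primer extension with Cy5-dUTP and blocking with 2% BSA, a custom Agilent array was exposed for 1 h at 25 °C to 200 nM protein in PBS, 2% BSA, salmon testes DNA and 50 µM zinc acetate. Washed arrays were scanned on an Axon 4000B, and the binding signal is per-feature fluorescence intensity in arbitrary units.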
For the sequence “ATTAATTAGCTGCCCGCAGACAAGACCCGTGACTTTGGCCCGGAGTCACCTAGTGCAG”, the binding signal was 23800 fluorescence intensity (a.u.).

For the sequence “TACTATTAATCAATCACATATAATTAACAATTAGTGTGATCGGAGTCACCTAGTGCAG”, the binding signal was 41200 fluorescence intensity (a.u.).

As to “GGTTAATCAATCAATCAGTTAATTACACAATTACTCACATCGGAGTCACCTAGTGCAG”, the binding signal is 57300 fluorescence intensity (a.u.).

In the case of “AATTAACATCAATAACAAAGTGTTGTACTGTAATCATCTTCGGAGTCACCTAGTGCAG”, the binding signal is 4050 fluorescence intensity (a.u.).

For the sequence “TACAATTATGATTTGCCTTCAAATTTGCATTTTCATATTTCGGAGTCACCTAGTGCAG”, the binding signal was 13500 fluorescence intensity (a.u.).

For “AAAGATTGCCGAGTTTAATTGCAATCAATTACGGGAAGATCGGAGTCACCTAGTGCAG”, the binding signal is 52900 fluorescence intensity (a.u.).

In the case of “ATAATTAAAACTCAATTAATCACACGTTATTATCACATCGCGGAGTCACCTAGTGCAG”, the binding signal was 14200 fluorescence intensity (a.u.).

In the case of “ATAATAATTAATATTTCATTAATTATATGCTAACGAGTTTCGGAGTCACCTAGTGCAG”, the binding signal was 43400 fluorescence intensity (a.u.).

On to “TATTTAATTGCAACGAATACAATAGTTTAATCGGATTATACGGAGTCACCTAGTGCAG”, for which the binding signal is 9360 fluorescence intensity (a.u.).

For the sequence “TATAATTAATTATTTGCTAGATTTCATTCATATGACAATTCGGAGTCACCTAGTGCAG”, the binding signal was 54600 fluorescence intensity (a.u.).

As to “TAGTACTCTCAATTAATTACAAACCACACCATCAAATTCTCGGAGTCACCTAGTGCAG”, the binding signal was 7020 fluorescence intensity (a.u.).

As for “GAAGATTTAATTGCAACAAATTTAATAGTGCAATCGGATCCGGAGTCACCTAGTGCAG”, the binding signal was 40800 fluorescence intensity (a.u.).

On to “GCTTAATTAACAATCAACATAACTACTAACTAGTGTTGTTCGGAGTCACCTAGTGCAG”, for which the binding signal is 57300 fluorescence intensity (a.u.).

Turning to “AGATTAATTAGGCTTAATAGATTCGTCTACGTTTAATACTCGGAGTCACCTAGTGCAG”, the binding signal is 20900 fluorescence intensity (a.u.).

As for “GCCAAATTAGATGGAAAGTTGGTTATATAGGTGTTTATATCGGAGTCACCTAGTGCAG”, the binding signal was 29100 fluorescence intensity (a.u.).

“AATTATACAATCAATCAAATACTGAAATTTAAAATTGGTACGGAGTCACCTAGTGCAG”: the binding signal is 15800 fluorescence intensity (a.u.).

As for “CAAAAGAACAATTATTGATCAACTAATGTACACGTCCCAGCGGAGTCACCTAGTGCAG”, the binding signal is 13900 fluorescence intensity (a.u.).

Turning to “AGCTGAAATTAAGAACAGACAGACATGATCACAGATCGAGCGGAGTCACCTAGTGCAG”, the binding signal is 10100 fluorescence intensity (a.u.).

On to “TGATGATTAGTCGATTACTGTTTTCCTATAGCCATCGTTACGGAGTCACCTAGTGCAG”, for which the binding signal was 30100 fluorescence intensity (a.u.).

Consider “AGGAATATATATAATTTACAAATAACTAAAATTTGATATTCGGAGTCACCTAGTGCAG”, for which the binding signal was 4110 fluorescence intensity (a.u.).

Take “ATCTGTCACATTAGACATAAATAAAATATTTGCGAAATGTCGGAGTCACCTAGTGCAG”: the binding signal was 3540 fluorescence intensity (a.u.).

With “AAGTGTTTGTAATTACTAAAATTTTGACATGAATTCAAATCGGAGTCACCTAGTGCAG”, the binding signal was 8700 fluorescence intensity (a.u.).

In the case of “TTTAATTACTAATCAATTTCATACATTCATATAGTTTATTCGGAGTCACCTAGTGCAG”, the binding signal was 55600 fluorescence intensity (a.u.).

For “TTGACCAATCAATTACTCACTGGTACGGAAAACACTATAGCGGAGTCACCTAGTGCAG”, the binding signal was 23300 fluorescence intensity (a.u.).

As for “GTTAATTTTGTTTAATTAATGGTGGAAGCAGCCATCATCACGGAGTCACCTAGTGCAG”, the binding signal was 38200 fluorescence intensity (a.u.).

“CTTCTAATTTTGTTAATTGGGAAGACATCATAGAGTGGAACGGAGTCACCTAGTGCAG”: the binding signal is 65400 fluorescence intensity (a.u.).

“GATTATGATTTGGAGAAAATTGCATCCATAAAACATTAATCGGAGTCACCTAGTGCAG”: the binding signal is 8000 fluorescence intensity (a.u.).

As to “TGGTATTTAATTATTTGTTAGAGTCATCATTGGTCTATAACGGAGTCACCTAGTGCAG”, the binding signal was 8940 fluorescence intensity (a.u.).

Take “ACTCAGTATACACTAATTAGCAATTATTACCGAAATTGTACGGAGTCACCTAGTGCAG”: the binding signal was 23400 fluorescence intensity (a.u.).

Consider “AAATCAATAATTAAATATAGTTTCATAATATATTTATCTTCGGAGTCACCTAGTGCAG”, for which the binding signal is 22700 fluorescence intensity (a.u.).

Consider “CCATTAATTATGTTGGACATAATTAAGAGAATTTGCTAAACGGAGTCACCTAGTGCAG”, for which the binding signal is 52300 fluorescence intensity (a.u.).

Regarding “TTTAATTTGTTCATTAAAGACCTAAGAGCTAATAAACGGACGGAGTCACCTAGTGCAG”, the binding signal was 23100 fluorescence intensity (a.u.).

For the sequence “CGATTTCTTGTTTAATTACTAATCAATTTCATACATTCATCGGAGTCACCTAGTGCAG”, the binding signal is 13400 fluorescence intensity (a.u.).

Consider “GAGTAATTACTAATTAGCTGGTACACTCAATCCAGTACGGCGGAGTCACCTAGTGCAG”, for which the binding signal was 59000 fluorescence intensity (a.u.).

Regarding “TGGATTAAACTAATTTACTGATAAGGTGCGTACAAAATTGCGGAGTCACCTAGTGCAG”, the binding signal was 9850 fluorescence intensity (a.u.).

Regarding “CTATGTCTGTGTTTGATGATTGCAAGCTGATGTGGGATGGCGGAGTCACCTAGTGCAG”, the binding signal was 9180 fluorescence intensity (a.u.).

Take “ATCTATCTATCTATCTATCTATCTATCTATCTATCTATCTCGGAGTCACCTAGTGCAG”: the binding signal was 20600 fluorescence intensity (a.u.).

“ATCTGTGTAGTCAATTATATTCTCCCTGGGGCCAAACGAACGGAGTCACCTAGTGCAG”: the binding signal is 4100 fluorescence intensity (a.u.).

As to “TGATCTGATTGAACAGTCAATCACAGATTCACAGTAGGACCGGAGTCACCTAGTGCAG”, the binding signal is 62500 fluorescence intensity (a.u.).

“CATTTGACTGAACAAGAACAGTAGGATCAATCTTTGTGCACGGAGTCACCTAGTGCAG”: the binding signal was 16900 fluorescence intensity (a.u.).

“ATGACACATGCCGTTGATTGGTTGACACAGATCGGATTCGCGGAGTCACCTAGTGCAG”: the binding signal was 46900 fluorescence intensity (a.u.).

For the sequence “TTTGTTGATTTGTTTTGGTTGGATTGATCTGTCGCTTATACGGAGTCACCTAGTGCAG”, the binding signal is 25500 fluorescence intensity (a.u.).

As for “AACACATTGGATTGATTGATCTGTCGCGGAACAGATTGACCGGAGTCACCTAGTGCAG”, the binding signal was 52300 fluorescence intensity (a.u.).

Turning to “CCAGTCAAGGGAACAGATTGACCAATCGTTCACACCAGTGCGGAGTCACCTAGTGCAG”, the binding signal was 18400 fluorescence intensity (a.u.).
